The values below come from PubChem BioAssay.

Values without a mark were called inactive. For some of these results: Entries with a potency or affinity are not part of this list. Active and inactive are the calls of the source. Unless noted, no rule for the calls is given here.

Assay [1] is described as follows: antimalarial activity against Dd2 strain (AID 2302;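 active = growth inhibition above 50% at the single 2 µM test dose, taken to imply half-maximal potency below 2 µM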;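 also: 0% = DMSO untreated growth and 100% = chloroquine plus artemisinin killed control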). As to conditions: P. falciparum Dd2 in RBCs, LDH growth readout, 72 h; at 2 µM; hits give high values.
The nature of assay [2]: HepG2 cytotoxicity, primary screen, cytotoxicity control for P. falciparum antimalarial project, cell-based, ATP luminescence (AID 2303;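 active = inhibition above 50%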;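 also: 0% = DMSO wells and 100% = digitonin-killed cells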). As to conditions: HepG2 viability, 24-48 h, at 10 µM, hits give high values.
In assay [3] the target is L-lactate dehydrogenase (Plasmodium falciparum (isolate CDC / Honduras)) (UniProt Q27743). As to the kind of experiment: PfLDH activity inhibition – cell lysate, 3D7 strain, counter-screen for P. falciparum growth inhibition project (AID 2304).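 Also: 0% = vehicle and 100% = reference inhibitor.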 As to conditions: P. falciparum 3D7 crude extract, LDH APAD/NBT absorbance; at 2 µM; hits give high values.
L-lactate dehydrogenase (Plasmodium falciparum (isolate CDC / Honduras)), sequence (Q27743 whole entry, looked up): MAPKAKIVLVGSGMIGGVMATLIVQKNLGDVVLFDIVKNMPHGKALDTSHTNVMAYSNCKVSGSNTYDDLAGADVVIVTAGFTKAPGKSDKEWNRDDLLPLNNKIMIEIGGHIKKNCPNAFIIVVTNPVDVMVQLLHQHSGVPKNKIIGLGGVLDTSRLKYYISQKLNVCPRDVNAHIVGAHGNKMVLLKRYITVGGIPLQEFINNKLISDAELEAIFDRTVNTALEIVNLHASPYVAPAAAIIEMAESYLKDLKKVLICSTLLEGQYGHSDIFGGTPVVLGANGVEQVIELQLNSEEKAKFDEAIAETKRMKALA
Assay [4] is described as follows: inhibition of 3D7 malaria parasite growth – strain 3D7 (AID 2306).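 Also: 0% = DMSO wells and 100% = chloroquine plus artemisinin control wells.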 The settings on record: P. falciparum 3D7 erythrocytic growth, LDH absorbance, 72 h; at 2 µM; hits give high values.
Assay [5] addresses Calcium-dependent protein kinase 1 (Plasmodium falciparum (isolate 3D7)) (UniProt P62344). As to the kind of experiment: PfCDPK1 kinase inhibitors, biochemical, TCAMS library (AID 1159585; cut-off not given, nearly all actives have IC50 up to about 0.98 µM;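 also: inhibitors leave more ATP so luminescence rises with inhibition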). As to conditions: recombinant PfCDPK1, Kinase-Glo ATP depletion luminescence. Background: In Kinase-Glo more light means more ATP remaining.
The target of assay [6] is Plasmodium falciparum protein kinase 6 (PK6, PF3D7_1337100) (UniProt Q8IDW1). The assay can be described thus: PfPK6 kinase inhibitors, biochemical, TCAMS library (AID 1159586). As to conditions: recombinant PfPK6, Kinase-Glo ATP depletion luminescence.
Plasmodium falciparum protein kinase 6 (PK6, PF3D7_1337100), sequence (Q8IDW1 1-305): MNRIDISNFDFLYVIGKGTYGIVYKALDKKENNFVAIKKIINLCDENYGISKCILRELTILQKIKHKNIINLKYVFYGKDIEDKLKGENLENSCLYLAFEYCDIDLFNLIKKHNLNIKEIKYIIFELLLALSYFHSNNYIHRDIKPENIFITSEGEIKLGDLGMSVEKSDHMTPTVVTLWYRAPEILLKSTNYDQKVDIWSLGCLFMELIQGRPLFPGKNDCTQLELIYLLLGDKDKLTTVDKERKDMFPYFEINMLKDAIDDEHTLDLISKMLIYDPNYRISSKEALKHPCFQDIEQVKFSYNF
The target of assay [7] is Protein kinase 7 (PK7), Plasmodium falciparum 3D7 (PF3D7_0213400) (UniProt Q7YTF7). The assay can be described thus: inhibition of Plasmodium PK7 catalytic activity – biochemical, TCAMS antimalarial set, Kinase-Glo luminescence (AID 1159587). The settings on record: recombinant PfPK7, Kinase-Glo ATP depletion luminescence.
Protein kinase 7 (PK7), Plasmodium falciparum 3D7 (PF3D7_0213400), sequence (Q7YTF7 1-343): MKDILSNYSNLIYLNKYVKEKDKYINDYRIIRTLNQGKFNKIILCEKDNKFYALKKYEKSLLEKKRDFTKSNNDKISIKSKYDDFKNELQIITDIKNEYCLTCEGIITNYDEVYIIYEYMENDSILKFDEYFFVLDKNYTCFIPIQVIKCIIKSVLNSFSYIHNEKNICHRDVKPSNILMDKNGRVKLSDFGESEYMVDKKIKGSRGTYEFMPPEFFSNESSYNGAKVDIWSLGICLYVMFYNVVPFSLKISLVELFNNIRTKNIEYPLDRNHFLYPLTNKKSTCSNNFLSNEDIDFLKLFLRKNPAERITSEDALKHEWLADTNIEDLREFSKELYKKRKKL
In assay [8] the target is Calcium-dependent protein kinase 4 (Plasmodium falciparum (isolate 3D7)) (UniProt Q8IBS5). As to the kind of experiment: PfCDPK4 kinase inhibitors, biochemical, TCAMS library (AID 1159588; cut-off not given, nearly all actives have IC50 up to about 0.91 µM). As to conditions: recombinant PfCDPK4, Kinase-Glo ATP depletion luminescence.
Calcium-dependent protein kinase 4 (Plasmodium falciparum (isolate 3D7)), sequence (Q8IBS5 whole entry, looked up): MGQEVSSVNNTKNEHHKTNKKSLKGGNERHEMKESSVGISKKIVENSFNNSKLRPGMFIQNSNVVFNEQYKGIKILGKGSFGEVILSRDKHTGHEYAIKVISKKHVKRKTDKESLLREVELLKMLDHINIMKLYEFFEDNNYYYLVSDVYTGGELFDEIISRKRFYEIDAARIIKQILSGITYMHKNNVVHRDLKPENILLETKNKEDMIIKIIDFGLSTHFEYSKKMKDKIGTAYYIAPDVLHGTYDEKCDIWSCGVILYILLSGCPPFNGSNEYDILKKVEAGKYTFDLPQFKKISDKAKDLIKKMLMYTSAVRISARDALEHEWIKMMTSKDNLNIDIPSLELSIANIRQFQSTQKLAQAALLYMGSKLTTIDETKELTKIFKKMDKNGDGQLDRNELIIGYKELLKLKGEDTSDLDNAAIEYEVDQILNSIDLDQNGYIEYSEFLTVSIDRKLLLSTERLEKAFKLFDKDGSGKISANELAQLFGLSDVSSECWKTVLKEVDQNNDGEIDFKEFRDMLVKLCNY

Calcium-dependent protein kinase 1 (Plasmodium falciparum (isolate 3D7)), sequence (P62344 whole entry, looked up): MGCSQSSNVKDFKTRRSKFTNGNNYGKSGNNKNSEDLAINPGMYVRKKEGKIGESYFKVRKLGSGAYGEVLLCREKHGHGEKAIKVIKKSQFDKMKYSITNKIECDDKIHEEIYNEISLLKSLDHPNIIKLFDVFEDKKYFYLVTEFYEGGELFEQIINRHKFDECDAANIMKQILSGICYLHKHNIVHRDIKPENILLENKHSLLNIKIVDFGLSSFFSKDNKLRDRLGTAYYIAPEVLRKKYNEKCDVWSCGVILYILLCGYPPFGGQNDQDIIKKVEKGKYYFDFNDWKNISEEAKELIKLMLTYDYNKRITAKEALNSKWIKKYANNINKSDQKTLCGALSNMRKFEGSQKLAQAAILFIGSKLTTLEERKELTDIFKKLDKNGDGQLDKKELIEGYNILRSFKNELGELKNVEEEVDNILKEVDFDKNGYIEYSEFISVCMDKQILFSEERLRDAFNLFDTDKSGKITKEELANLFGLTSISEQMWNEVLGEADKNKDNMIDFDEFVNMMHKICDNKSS

As usually defined, the inhibition is the change of the read-out against control, counted positive when it falls. For the molecule `Cc1cc2nc(-c3ccc(/C=C/C(=O)NC4CCCCC4)cc3)[nH]c2cc1C`, the growth inhibition in assay [1] was 10%; in assay [4] it was 93% (active). Moreover, the results for the inhibition in assay [2] and in assay [3] were 9% and 2%, respectively. The result in assay [5], in assay [6], in assay [7] and in assay [8] was inactive.

Turning to `COc1ccccc1C1CCN(CCCCNC(=O)c2ccc(NC(=O)c3ccc(Cl)cc3)cc2)CC1`, the growth inhibition is 12% in assay [1] and 95% (active) in assay [4]. The inhibition was 21% in assay [2] and 6% in assay [3]. The outcome in assay [5], in assay [6], in assay [7] and in assay [8] was inactive.

On to `O=C(Nc1ccc(-c2nc3ccccc3[nH]2)cc1)C1CCCN(C2CCC2)C1` (stereo not given), for which the growth inhibition is 5% in assay [1] and 90% (active) in assay [4]. The inhibition in assay [2] is -1%; in assay [3] it was 4%. Further, the result in assay [5], in assay [6], in assay [7] and in assay [8] was inactive.

As for `CC(C)(Cc1ccc(Cl)cc1)NCCCCCCNCCc1ccc(O)c(O)c1`, the figures for the growth inhibition in assay [1] and in assay [4] were -7% and 90% (active), respectively. Also, the inhibition is 45% in assay [2] and -8% in assay [3]. Moreover, the result in assay [5], in assay [6], in assay [7] and in assay [8] was inactive.

For `O=C(NCC1CCN(Cc2ccc3c(c2)OCCO3)C1)c1cc(-c2ccccc2F)cs1` (stereo not given), the values for the growth inhibition in assay [1] and in assay [4] were -1% and 95% (active), respectively. In addition, the inhibition in assay [2] is 18%; in assay [3] it was 4%. Also, the outcome in assay [5], in assay [6], in assay [7] and in assay [8] was inactive.

`COc1ccccc1CNc1ncc(-c2ccsc2)c(-c2nccs2)n1`: the growth inhibition in assay [1] is 84% (active); in assay [4], 91% (active). For the same molecule, the results for the inhibition in assay [2] and in assay [3] were 14% and 2%, respectively. For the same molecule, the result in assay [5], in assay [6], in assay [7] and in assay [8] was inactive.

Regarding `Cc1cc(=O)c(-c2ccc(Sc3ccc(Cl)cc3)cc2)c(C)[nH]1`, the figures for the growth inhibition in assay [1] and in assay [4] were 84% (active) and 92% (active), respectively. Further, the inhibition was -3% in assay [2] and -7% in assay [3]. Moreover, the outcome in assay [5], in assay [6], in assay [7] and in assay [8] was inactive.

In the case of `c1ccc2c(CNc3ccnc(NCc4cccc5ccccc45)n3)cccc2c1`, the figures for the growth inhibition in assay [1] and in assay [4] were 71% (active) and 99% (active), respectively. Besides, the inhibition was 51% (active) in assay [2] and 3% in assay [3]. For the same molecule, the result in assay [5], in assay [6], in assay [7] and in assay [8] was inactive.

On to `COc1cc2c(cc1N1CCN(C)CC1)N(C(=O)Nc1ccc(-c3ccncc3)c(Cl)c1Cl)CC2`, for which the growth inhibition was 4% in assay [1] and 102% (active) in assay [4]. The inhibition in assay [2] was 10%; in assay [3], -6%. Also, the result in assay [5], in assay [6], in assay [7] and in assay [8] was inactive.

As to `CCNc1cc(C(=O)N[C@@H](Cc2ccccc2)[C@H](O)CNC2(Cc3cccc(Cl)c3)CCC2)cc(N2CCCCS2(=O)=O)c1`, the growth inhibition was 83% (active) in assay [1] and 95% (active) in assay [4]. For the same molecule, the inhibition is 22% in assay [2] and 1% in assay [3]. Also, the outcome in assay [5], in assay [6], in assay [7] and in assay [8] was inactive.

`CN(C)CCNc1cc(-c2cccnc2)nc(-c2ccncc2)n1`: the growth inhibition was 98% (active) in assay [1] and 100% (active) in assay [4]. The inhibition in assay [2] is 33%; in assay [3], -5%. For the same molecule, the outcome in assay [5], in assay [6], in assay [7] and in assay [8] was inactive.

For `O=C(Nc1cccc(-c2ccc(-c3nc4ccc(F)cc4[nH]3)cc2)c1)c1ccoc1`, the growth inhibition in assay [1] is 6%; in assay [4], 85% (active). In addition, the inhibition in assay [2] was 39%; in assay [3] it was -7%. Besides, the result in assay [5], in assay [6], in assay [7] and in assay [8] was inactive.

For `CCCCCC(C)C(C)c1cc(O)c2c(c1)OC(C)(C)CC2(O)c1ccnn1C` (stereo not given), the growth inhibition in assay [1] is 95% (active); in assay [4], 98% (active). Besides, the inhibition was 20% in assay [2] and 4% in assay [3]. The outcome in assay [5], in assay [6], in assay [7] and in assay [8] was inactive.

With `O=C(N[C@@H](Cc1ccccc1)C(=O)O)c1cc(-c2ccc(F)cc2)no1` (tested in a mixture with another compound), the growth inhibition in assay [1] was 49%; in assay [4], 96% (active). The inhibition in assay [2] is -2%; in assay [3] it was -3%. In addition, the outcome in assay [5], in assay [6], in assay [7] and in assay [8] was inactive.

Regarding `CCCCCCCN1CC[C@@H](CCCc2ccnc3ccc(OCCCCNC(N)=O)cc23)[C@@H](CC)C1`, the growth inhibition was 18% in assay [1] and 93% (active) in assay [4]. For the same molecule, the inhibition in assay [2] was 41%; in assay [3], -3%. For the same molecule, the outcome in assay [5], in assay [6], in assay [7] and in assay [8] was inactive.

With `CNCCNCc1cccc(-c2ccc(-c3nc4c(C)cccc4[nH]3)cc2)c1`, the growth inhibition in assay [1] was 21%; in assay [4], 98% (active). Also, the inhibition in assay [2] is 17%; in assay [3] it was -1%. In addition, the result in assay [5], in assay [6], in assay [7] and in assay [8] was inactive.

As to `CCOc1ccc(C(=O)Nc2cc(Br)c3c(c2)CNCC3)cc1Br`, the growth inhibition in assay [1] was 21%; in assay [4] it was 96% (active). Moreover, the values for the inhibition in assay [2] and in assay [3] were 18% and 0%, respectively. In addition, the result in assay [5], in assay [6], in assay [7] and in assay [8] was inactive.

`COc1c(C2CCN(CCCCNC(=O)C=Cc3cc4cc(Cl)ccc4o3)CC2)ccc2c1CCCC2`: the growth inhibition is 19% in assay [1] and 87% (active) in assay [4]. For the same molecule, the inhibition in assay [2] is 33%; in assay [3], 2%. The outcome in assay [5], in assay [6], in assay [7] and in assay [8] was inactive.

With `CCOc1ccc(OCC)c(N2CCN(CCCCNC(=O)c3ccc(NC(=O)c4ccc(Cl)cc4)cc3)CC2)c1`, the growth inhibition in assay [1] was 40%; in assay [4] it was 97% (active). The inhibition is 13% in assay [2] and 1% in assay [3]. Also, the result in assay [5], in assay [6], in assay [7] and in assay [8] was inactive.

As to `COc1cccc(-c2cc3nc4c(c(NCCCn5ccnc5)n3n2)CCCC4)c1`, the growth inhibition was 66% (active) in assay [1] and 100% (active) in assay [4]. The inhibition in assay [2] was 10%; in assay [3], -2%. Further, the outcome in assay [5], in assay [6], in assay [7] and in assay [8] was inactive.
